In PubChem BioAssay:
“And” between values parts separate entries of the source, which are not always exact repeats. Equal entries are not always repeated. The source made the active and inactive calls.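 Rule for the calls, unless noted: active = compounds whose cell count with miR-34 switched on is under 0.7 times the count with it off; inactive = the rest.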

Key:
[1] = compounds altering viability of human ES cells (AID 493140; call rule not given here;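 note: cells exposed to compounds for four days before counting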); settings: human embryonic stem cell survival screen; stronger effect = higher value
[2] = P. berghei load reduction in hepatocytes – cell-based, HepG2, luciferase luminescence, HepG2 viability, primary screen (AID 624349; in the data active = parasite load remaining mostly below about 12%, no sharp cut-off; inactive = mostly above about 10%;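 note: 100% = mean of DMSO negative control wells on the same plate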); settings: P. berghei liver stage in HepG2, luciferase luminescence, concentration not given here; parasite load remaining: stronger effect = lower value; viability: measured here: HepG2 viability without parasites
[3] = Wnt pathway potentiators raising nuclear beta-catenin – imaging, WNT3A-conditioned medium, mouse C2C12, NPC library, primary screen (AID 1117326; in the data active = nuclear beta-catenin stimulation mostly above about 4.2%, no sharp cut-off; inactive = mostly below about 10%); settings: stronger effect = higher value
[4] = stimulators of insulin release from INS-1E, primary screen, cell-based, 5 mM glucose, NPC library (AID 1117329;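 active = compound raises insulin release from rat beta cells at 5 mM glucose, no numeric limit stated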); settings: rat INS-1E insulin secretion, at 10 µM, stronger effect = higher value
[5] = growth inhibition of GSK3B-pretreated HCT116 cells – cell-based, CellTiter-Glo, 0.2 to 20 µM (AID 1117336;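 active = compounds lowering colon cancer cell viability after pretreatment blocking the GSK3B kinase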); settings: HCT116 viability after GSK3B inhibitor, at 20 µM, stronger effect = higher value
[6] = inhibition of endothelial tube formation, primary screen, imaging, VEGF stimulated, CD31 staining, tube area, NPC library (AID 1117340;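 active = compound that reduces growth-factor-driven endothelial tube area in a mixed cell culture, no cutoff stated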); settings: VEGF-stimulated ADSC/ECFC co-culture, at 10 µM, stronger effect = higher value
[7] = GLP1 release stimulators, primary, NCI-H716, NPC library (AID 1117341;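 active = compound raises GLP1 secretion from the human gut endocrine cells, with no numeric limit stated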); settings: NCI-H716 cells, at 10 µM, stronger effect = higher value
[8] = HCT116 colon cancer cell growth inhibition, primary screen, CellTiter-Glo luminescence, NPC library (AID 1117342;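 active = compounds that lower survival of HCT116 colon cancer cells in the luminescence readout, no numeric limit stated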); settings: at 20 µM (top of the series)
[9] = reduced SW480 viability measured with CellTiter-Glo, NPC library, primary (AID 1117343;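 active = compounds that lower viability of the colon cancer cells in the luminescence readout, with no numeric limit stated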); settings: CellTiter-Glo luminescence; at 20 µM (top of the series) unless noted
[10] = NPC library primary testing for decreased DLD-1 cell viability via CellTiter-Glo (AID 1117346;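 active = compounds that lower survival of DLD-1 colon cancer cells in the luminescence readout, no cutoff given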); settings: DLD-1 viability, CellTiter-Glo luminescence; at 20 µM (top of the series)
[11] = EMT-state selective cytotoxicity in co-culture – imaging, PC-3E GFP, TEM4-18 mCherry, primary screen (AID 1345086;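 active = compounds killing one labelled cell type while sparing the other, by normalised counts and ratio limits, not self-fluorescent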;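 for all read-outs here: cells exposed to compound for 72 h before imaging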;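 for red/green cell ratio (normalised): normalised mesenchymal count divided by normalised epithelial count so high means epithelial killing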); settings: PC-3E GFP / TEM4-18 mCherry co-culture, imaging cell counts, at 1 µM; for red/green cell ratio (normalised): actives lie on both sides, counts scaled to control wells, 1 = unselective
[12] = viability loss with induced miR-34 in A549 – imaging, A549 dox-inducible miR-34, nuclei and caspase counts, primary screen (AID 1347080); settings: A549 miR-34 inducible, Hoechst nuclei count, 48 h
[13] = MELAS cybrid and Rieske KO viability enhancers – cell-based, MELAS cybrids, Rieske KO mouse fibroblasts, CellTiter-Glo, primary screen (AID 1508586;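 active = mean z-score across replicates of 1.96 or higher in either the MELAS or the Rieske mutant cell line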;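 note: z relative to plate mean and SD of compound and empty wells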); settings: low glucose
[14] = target: NAD(+) hydrolase SARM1 (Homo sapiens) (UniProt Q6SZW1); assay: blocking NAD cleavage by SARM1 SAM-TIR – cell lysate, NAD-Glo luminescence (AID 1508614;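 active = compound whose remaining NAD level is above about 45 nM, limit read from the data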;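 note: higher remaining NAD means stronger inhibition of SARM1 NADase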); settings: SAM-TIR HEK293T lysate NADase, at 1 µM, stronger effect = higher value
[15] = measured here: epithelial PC-3E GFP cell survival
[16] = measured here: mesenchymal TEM4-18 mCherry cell survival
[17] = stronger effect = lower value, cell number ratio, induced over uninduced
[18] = measured here: relative caspase fold change +Dox/-Dox
[19] = measured here: total cells with miR-34 induction, stronger effect = lower value
[20] = measured here: total cells without miR-34 induction
[21] = MELAS cybrid survival, CellTiter-Glo 48 h, stronger effect = higher value
[22] = Rieske KO mouse fibroblast survival, CellTiter-Glo 72 h

NAD(+) hydrolase SARM1 (Homo sapiens), sequence (Q6SZW1 whole entry, looked up): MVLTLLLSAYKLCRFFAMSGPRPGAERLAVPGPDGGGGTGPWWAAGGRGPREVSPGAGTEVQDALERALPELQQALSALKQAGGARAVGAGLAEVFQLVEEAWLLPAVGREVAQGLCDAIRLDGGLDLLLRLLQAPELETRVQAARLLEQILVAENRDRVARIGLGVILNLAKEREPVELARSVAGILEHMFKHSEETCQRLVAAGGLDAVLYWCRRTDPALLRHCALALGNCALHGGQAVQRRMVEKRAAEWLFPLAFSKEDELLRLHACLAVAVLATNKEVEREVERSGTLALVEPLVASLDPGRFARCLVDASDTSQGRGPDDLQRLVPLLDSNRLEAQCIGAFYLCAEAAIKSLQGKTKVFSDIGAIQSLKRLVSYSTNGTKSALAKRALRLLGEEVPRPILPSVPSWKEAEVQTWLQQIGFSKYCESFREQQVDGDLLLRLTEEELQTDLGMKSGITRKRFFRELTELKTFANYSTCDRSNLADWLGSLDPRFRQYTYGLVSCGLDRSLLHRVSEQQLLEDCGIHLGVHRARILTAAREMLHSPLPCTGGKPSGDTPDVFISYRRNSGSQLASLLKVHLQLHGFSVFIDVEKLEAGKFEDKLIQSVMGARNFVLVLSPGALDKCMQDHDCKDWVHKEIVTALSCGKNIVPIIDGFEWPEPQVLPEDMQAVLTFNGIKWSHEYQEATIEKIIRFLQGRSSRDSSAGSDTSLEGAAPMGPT

NCCc1ccn[nH]1
survival [1]: 17.5 (inactive)
parasite load remaining [2]: 35.3% (inactive) and 97.6% (inactive)
viability [2]: 49.8% and 93.1%
nuclear beta-catenin stimulation ([3]; at 10 µM): 1% (inactive)
nuclear beta-catenin stimulation ([3]; stimulation, at 2 µM): 0.9%
insulin secretion stimulation [4]: -1.5% (inactive)
viability decrease [5]: -5% (inactive)
tube area decrease [6]: -21.4% (inactive)
GLP1 secretion stimulation [7]: 1.1% (inactive)
inhibition of viability [8]: -8.9% (inactive)
viability decrease (inhibition) [9]: 12.5% (inactive)
viability decrease (inhibition) [10]: -9.4% (inactive)
red/green cell ratio (normalised) [11]: 0.76 (inactive)
normalised cell number [11, 15]: 1.25
normalised cell number [11, 16]: 0.95
fold change [12, 17]: 0.91 (inactive)
fold change [12, 18]: 1.36
cell count [12, 19]: 9040
cell count [12, 20]: 9920
z-score [13, 21]: 0.417 (inactive)
z-score [13, 22]: 0.115
remaining NAD [14]: 10 nM (inactive)

CN(C(=O)CN(CCO)CC(=O)N(C)C(C)(C)Cc1ccccc1)C(C)(C)Cc1ccccc1
survival [1]: 8.83 (inactive)
nuclear beta-catenin stimulation ([3]; at 10 µM): 9.4% (inactive)
nuclear beta-catenin stimulation ([3]; stimulation, at 2 µM): 3.2%
insulin secretion stimulation [4]: 1.4% (inactive)
viability decrease [5]: -33.9% (inactive)
tube area decrease [6]: 2.2% (inactive)
GLP1 secretion stimulation [7]: 107% (active)
inhibition of viability [8]: 59.3% (active)
viability decrease (inhibition) [9]: 124% (active)
viability decrease (inhibition) [10]: 104% (active)
red/green cell ratio (normalised) [11]: 1.14 (inactive)
normalised cell number [11, 15]: 1.13
normalised cell number [11, 16]: 1.29
fold change [12, 17]: 0.876 (inactive) and 0.908 (inactive)
fold change [12, 18]: 1.3 and 4.08
cell count [12, 19]: 7940 and 11300
cell count [12, 20]: 9070 and 12400
z-score [13, 21]: 0.165 (inactive)
z-score [13, 22]: -0.15
remaining NAD [14]: 10 nM (inactive)

O=C(Oc1ccccc1C(=O)O)c1ccccc1O
parasite load remaining [2]: 63.4% (inactive)
viability [2]: 139%
nuclear beta-catenin stimulation ([3]; at 10 µM): 0.1% (inactive)
nuclear beta-catenin stimulation ([3]; stimulation, at 2 µM): 0.1%
insulin secretion stimulation [4]: -0.5% (inactive)
viability decrease [5]: 13.4% (inactive)
tube area decrease [6]: 3.9% (inactive)
GLP1 secretion stimulation [7]: -0.4% (inactive)
inhibition of viability [8]: 0.8% (inactive)
viability decrease (inhibition) [9]: 16.6% (inactive)
viability decrease (inhibition) [10]: 24.3% (inactive)
red/green cell ratio (normalised) [11]: 1.15 (inactive)
normalised cell number [11, 15]: 1.17
normalised cell number [11, 16]: 1.35
fold change [12, 17]: 0.931 (inactive) and 0.896 (inactive)
fold change [12, 18]: 1.03 and 3.07
cell count [12, 19]: 8500 and 11000
cell count [12, 20]: 9120 and 12300
z-score [13, 21]: -0.0904 (inactive)
z-score [13, 22]: -0.293
remaining NAD [14]: 10 nM (inactive)

CC1CC(OC(=O)c2ccccc2O)CC(C)(C)C1 (stereo unspecified)
survival [1]: 6 (inactive)
parasite load remaining [2]: 86.4% (inactive) and 63% (inactive)
viability [2]: 75.8% and 101%
nuclear beta-catenin stimulation ([3]; at 10 µM): 1.8% (inactive)
nuclear beta-catenin stimulation ([3]; stimulation, at 2 µM): -0.1%
insulin secretion stimulation [4]: 0% (inactive)
viability decrease [5]: -63.6% (inactive)
tube area decrease [6]: 4.9% (inactive)
GLP1 secretion stimulation [7]: -7.6% (inactive)
inhibition of viability [8]: 9.33% (inactive)
viability decrease (inhibition) [9]: 6% (inactive)
viability decrease (inhibition) [10]: -0.4% (inactive)
red/green cell ratio (normalised) [11]: 1.12 (inactive)
normalised cell number [11, 15]: 1.37
normalised cell number [11, 16]: 1.53
fold change [12, 17]: 0.96 (inactive) and 0.853 (inactive)
fold change [12, 18]: 0.489 and 3.24
cell count [12, 19]: 9060 and 10300
cell count [12, 20]: 9440 and 12000
z-score [13, 21]: -0.66 (inactive)
z-score [13, 22]: -0.623
remaining NAD [14]: 10 nM (inactive)

CCN(CC)CCc1nc(-c2ccccc2)no1
survival [1]: 3.33 (inactive)
parasite load remaining [2]: 66.5% (inactive)
viability [2]: 105%
nuclear beta-catenin stimulation ([3]; at 10 µM): 2% (inactive)
nuclear beta-catenin stimulation ([3]; stimulation, at 2 µM): 1.3%
insulin secretion stimulation [4]: -0.7% (inactive)
viability decrease [5]: -19.4% (inactive)
tube area decrease [6]: -1% (inactive)
GLP1 secretion stimulation [7]: 3.1% (inactive)
inhibition of viability [8]: -2.53% (inactive)
viability decrease (inhibition) [9]: 10% (inactive)
viability decrease (inhibition) [10]: -2.9% (inactive)
red/green cell ratio (normalised) [11]: 0.94 (inactive)
normalised cell number [11, 15]: 1.14
normalised cell number [11, 16]: 1.07
fold change [12, 17]: 0.948 (inactive) and 0.876 (inactive)
fold change [12, 18]: 0.926 and 0.982
cell count [12, 19]: 8840 and 9090
cell count [12, 20]: 9330 and 10400
z-score [13, 21]: 0.0836 (inactive)
z-score [13, 22]: -0.0837
remaining NAD [14]: 10 nM (inactive)

O=S(=O)(O)NC1CCCCC1
nuclear beta-catenin stimulation ([3]; at 10 µM): 0.2% (inactive)
nuclear beta-catenin stimulation ([3]; stimulation, at 2 µM): 0.3%
insulin secretion stimulation [4]: -1.6% (inactive)
viability decrease [5]: -5.65% (inactive)
tube area decrease [6]: -18.4% (inactive)
GLP1 secretion stimulation [7]: -0.8% (inactive)
inhibition of viability [8]: -5.4% (inactive)
viability decrease (inhibition) [9]: 8.9% (inactive)
viability decrease (inhibition) [10]: 1.3% (inactive)
red/green cell ratio (normalised) [11]: 0.89 (inactive)
normalised cell number [11, 15]: 0.95
normalised cell number [11, 16]: 0.84
fold change [12, 17]: 0.883 (inactive) and 0.898 (inactive)
fold change [12, 18]: 0.921 and 0.472
cell count [12, 19]: 8650 and 7930
cell count [12, 20]: 9790 and 8830
z-score [13, 21]: -0.205 (inactive)
z-score [13, 22]: -0.173
remaining NAD [14]: 10 nM (inactive)

CCOc1ccc2nc(S(N)(=O)=O)sc2c1
parasite load remaining [2]: 32.3% (inactive) and 52.3% (inactive)
viability [2]: 171% and 98.2%
nuclear beta-catenin stimulation ([3]; at 10 µM): 1.3% (inactive)
nuclear beta-catenin stimulation ([3]; stimulation, at 2 µM): 0.1%
insulin secretion stimulation [4]: -2.2% (inactive)
viability decrease [5]: 16.7% (inactive)
tube area decrease [6]: 20.8% (inactive)
GLP1 secretion stimulation [7]: 2.1% (inactive)
inhibition of viability [8]: -30% (inactive)
viability decrease (inhibition) [9]: 85.7% (active)
viability decrease (inhibition) [10]: 7.15% (inactive)
red/green cell ratio (normalised) [11]: 0.96 (inactive)
normalised cell number [11, 15]: 0.89
normalised cell number [11, 16]: 0.86
fold change [12, 17]: 0.841 (inactive) and 0.925 (inactive)
fold change [12, 18]: 3.81 and 2.83
cell count [12, 19]: 10500 and 10700
cell count [12, 20]: 12500 and 11500
z-score [13, 21]: -0.477 (inactive)
z-score [13, 22]: 0.458
remaining NAD [14]: 10 nM (inactive)

CN1C(CCl)Nc2cc(Cl)c(S(N)(=O)=O)cc2S1(=O)=O (stereo unspecified)
nuclear beta-catenin stimulation ([3]; at 10 µM): -0.9% (inactive)
nuclear beta-catenin stimulation ([3]; stimulation, at 2 µM): 1.3%
insulin secretion stimulation [4]: 2.3% (inactive)
viability decrease [5]: 0.4% (inactive)
tube area decrease [6]: 3.9% (inactive)
GLP1 secretion stimulation [7]: -2.1% (inactive)
inhibition of viability [8]: -10.4% (inactive)
viability decrease (inhibition) [9]: -2.9% (inactive)
viability decrease (inhibition) [10]: -20.7% (inactive)
red/green cell ratio (normalised) [11]: 0.93 (inactive)
normalised cell number [11, 15]: 1.23
normalised cell number [11, 16]: 1.15
fold change [12, 17]: 0.914 (inactive) and 0.898 (inactive)
fold change [12, 18]: 1.08 and 0.519
cell count [12, 19]: 8680 and 8370
cell count [12, 20]: 9500 and 9310
z-score [13, 21]: -0.258 (inactive)
z-score [13, 22]: -0.124
remaining NAD [14]: 10 nM (inactive)
